# The list is not random: actives were taken first. Their share in the collection is about 3.6%.
# EBV LMP1 NFkB = reduces LMP1-driven NF-kappaB luciferase signal; AID 504558; hit rate 0.69% among 350,000; inhibition, % at 12.5 µM; LMP1-induced NF-kappaB luciferase reporter cells, luminescence; in the data active = inhibition above about 41%; inconclusive = no clear call, values can overlap the other calls
# TWEAK Fn14 block = TWEAK-Fn14 signaling inhibition; inhibition, % at 10 µM; TWEAK-stimulated Fn14 reporter cells, luciferase luminescence, 8 h; hit rate 2% among 360,000; in the data active = inhibition above about 50%
# HSF1 activator = increases HSF-1 driven luciferase reporter signal. NIH3T3-HGL HSF-1 luciferase reporter, MG132, 8 h; 100% = twice DMSO control signal. activation, % at 9 µM. hit rate 1.7% among 300,000;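 active = mean replicate activation of at least 50% with a set share of replicates each reaching 50%; inconclusive = only one of those two conditions met; inactive = mean below 50% and too few replicates reaching it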
# TROY NFkB inh = TROY signaling inhibition | inhibition, % at 10 µM | hit rate 0.98% among 360,000 | Q293 LMP1-TROYcd NF-kB luciferase reporter, 4 h;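 active = compounds whose plate-normalised and pattern-corrected inhibition of the luciferase reporter signal at the single screening dose is 50% or more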
# HSF1 inh = HSF1 inhibition | NIH3T3-HGL HSE-luciferase, MG132-induced, luminescence 8 h; stronger effect = lower value | activity change, negative = inhibition, % at 7.5 µM (by protocol) | hit rate 0.77% among 300,000;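 active = more than half of replicate wells show activity change below -50%, luminescence cut by over half; inconclusive = some wells, but at most half, below -50%; inactive = no replicate well below -50%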;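 note: luciferase reports HSF-1 transcriptional activity via heat shock element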
# LGR2 inh = inhibitors of bursicon-induced Drosophila LGR2 receptor cAMP signaling | HEK293 LGR2, CRE-luciferase, bursicon-stimulated, 4 h | inhibition, % at 9.99 µM | hit rate 0.35% among 380,000 | AID 720647;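 active = drop in luminescence signal, shown as inhibition above about 50% in the replicate tests, limit read from the data, passing the limit was not always enough; inconclusive = probably only some replicates passing the limit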;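 note: agonist challenge used bursicon conditioned medium at about half maximal strength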
# Numbers stand for hits; n = inactive; u = inconclusive; x = not tested or not shown.
SMILES,EBV LMP1 NFkB,TWEAK Fn14 block,HSF1 activator,TROY NFkB inh,HSF1 inh,LGR2 inh
CCCn1cc(S(=O)(=O)c2ccccc2)c(=O)c2cc(OCC)ccc21,n,n,n,n,n,n
COc1ccc(NC(=O)N2C[C@@H](O)COC[C@H]3O[C@@H](CC(=O)N4CCN(C)CC4)CC[C@@H]32)cc1,x,x,x,x,x,n
CC(C)(c1ccccc1)c1ccc(OCCCN2CCNCC2)cc1,n,n,56.1,n,n,n
COC(=O)c1ccc2nc(-c3ccc(OC)c(OC)c3)c(Cc3ccc(OC)cc3C)n2c1,x,n,x,n,x,n
O=C(Nc1ccc(-c2nc3ccccc3s2)cc1)C1=COCCO1,72,91,n,77,-56,95
C[C@H](CO)N1C[C@H](C)[C@H](CN(C)Cc2ccc3c(c2)OCO3)OCCCC[C@H](C)Oc2ccc(NS(=O)(=O)c3ccc(Cl)cc3)cc2C1=O,x,x,x,x,x,n
O=C(Nc1ccccc1C(F)(F)F)c1cc(-c2ccccc2O)on1,n,n,65.5,n,n,n
Cc1cccc(CSC(Nc2ccc(F)cc2)=C(C#N)C#N)c1,n,64,n,n,n,u
COc1cccc(NC(=O)N2CC(=O)N3[C@H](C2)[C@@H](c2ccc(C#CC4CCCC4)cc2)[C@@H]3CO)c1,x,x,x,x,x,n
CO[C@H]1CN(C)C(=O)c2cc(NC(=O)Nc3cc(Cl)cc(Cl)c3)ccc2OC[C@H](C)NC[C@@H]1C,x,x,x,x,x,n
S=C(NCCSCc1ccc(Cl)c(Cl)c1)Nc1ccccc1,n,n,101,n,n,x
O=C(NCc1ccccc1Cl)C1CCN(S(=O)(=O)N2CCCC2)CC1,n,n,n,n,-69,n
CC(C)NC(=O)N(C)C[C@H]1Oc2c(NC(=O)Nc3ccccc3)cccc2C(=O)N([C@H](C)CO)C[C@H]1C,x,x,x,x,x,n
COc1ccc(OC)c2c1C(=O)C(Cl)=C(Cl)C2=O,n,94,n,53,-70,90
O=C(Nc1ccccc1)Nc1cccc2ccccc12,n,n,n,n,n,n
Cc1cccc(/N=C/c2nc(-c3ccccc3Br)oc2O)n1,n,n,90.6,n,n,n
Cc1cc(N)c2cc(NC(=O)/C=C/c3ccccc3Cl)ccc2n1,n,n,n,81.0,n,x
CNC[C@H]1Oc2cc(C#CCN(C)C)ccc2S(=O)(=O)N([C@@H](C)CO)C[C@H]1C,x,x,x,x,x,n
CCN(C(=O)c1cc2c(=O)n3cccc(C)c3nc2n1CCCOC)C1CCCCC1,n,n,n,n,n,n
O=C(NNC(=S)NC1CCCCC1)c1sc2ccccc2c1Cl,n,n,n,76,n,n
CCCC#Cc1ccc2c(c1)O[C@H](CN(C)CCC)[C@H](C)CN([C@H](C)CO)S2(=O)=O,x,x,x,x,x,n
O=C1/C(=C/c2ccco2)SC(=S)N1CCC(=O)N1CCCCC1CCO (stereo unspecified),n,n,55,n,n,n
C[C@H]1CN([C@@H](C)CO)C(=O)c2cccc(NC(=O)Nc3ccc(F)cc3)c2O[C@H]1CN(C)Cc1ccc(Oc2ccccc2)cc1,x,x,x,x,x,n
Cc1ccc(S(=O)(=O)NCc2cn3c(C)csc3n2)cc1,n,n,x,n,x,x
CC1CCN(C(=O)c2ccc(S(=O)(=O)Cc3cccc(F)c3)c([N+](=O)[O-])c2)CC1,n,65.7,n,n,n,n
SMILES,EBV LMP1 NFkB,TWEAK Fn14 block,HSF1 activator,TROY NFkB inh,HSF1 inh,LGR2 inh
O=C(N/N=C/C(Br)=C/c1ccccc1)c1cc(-c2ccco2)[nH]n1,n,n,130,n,n,u
Cc1cc(C(=O)COC(=O)CNC(=O)c2ccccc2)c(C)n1CC1CCCO1 (stereo unspecified),n,60,n,n,-50,n
O=C(O)CC1SC(=O)N(Cc2ccccc2)C1=O (stereo unspecified),n,n,n,n,-88.7,x
O=C(O)c1ccc(/C=N\Nc2ccc(S(=O)(=O)N3CCOCC3)cc2[N+](=O)[O-])cc1,n,n,n,n,n,n
COc1ccc(OC(=O)N2CCOCC2)cc1,n,n,n,n,n,n
c1csc(CNc2ncnc3ccc(-c4ccoc4)cc23)c1,u,88,x,55,x,n
O=[N+]([O-])c1ccc(N=NN(CCO)CCO)cc1,n,n,n,n,n,n
O=C(c1ccco1)n1c(=S)nc2ccccn21,n,n,n,n,n,n
COC(=O)C1=CO[C@@H](C)[C@H]2CN3CCc4c([nH]c5ccccc45)[C@@H]3C[C@H]12,78,n,x,n,x,x
Cc1cc(C(=O)CSc2nc(N)cc(N)n2)c(C)n1C1CC1,n,n,n,n,n,n
CCN(C[C@@H]1[C@@H](c2ccccc2)[C@H](CO)N1C(C)=O)C(=O)NC1CCCC1,x,x,x,x,x,n
O=C(CCCN1C(=O)/C(=C/c2ccccc2Cl)SC1=S)Nc1cccnc1,58.4,n,n,n,u,n
COc1cccc(N2CCN(C(=S)Nc3cc(C)cc(C)c3)CC2)c1,n,n,n,n,-52,n
CC(=O)c1ccc(OCc2cc(C(=O)N(C)Cc3ncc(C)[nH]3)no2)cc1,n,n,n,n,n,n
COc1ccc2c3c(n(C)c2c1)[C@H](CO)NCC31CCN(Cc2cc(F)ccc2F)CC1,x,x,x,x,x,n
O=C(C[C@@H]1CC[C@H]2[C@@H](COC[C@@H](O)CN2Cc2ccc3c(c2)OCO3)O1)Nc1ccccc1,x,x,x,x,x,n
O=C(CN1C(=O)COc2ccccc21)N(Cc1cccnc1)Cc1cccc(F)c1,n,67.5,n,n,n,n
CC1CN(C(=O)Nc2ccc3c(c2)OCCO3)CC(C)O1 (stereo unspecified),n,n,n,n,-58,n
C[C@H](CO)N1C[C@H](C)[C@H](CN(C)Cc2ccc(C(=O)O)cc2)OCCCC[C@H](C)Oc2ccc(NS(=O)(=O)c3cccs3)cc2C1=O,x,x,x,x,x,n
CCCCc1ccc(/C=C2/C(=O)ON=C2c2ccccc2)s1,n,n,82.7,n,n,n
CC(OC(=O)CN1C(=O)c2ccccc2C1=O)C(=O)NC1CCCCC1C (stereo unspecified),n,n,n,n,-75,n
CCNC(=O)C[C@@H]1CC[C@H]2[C@@H](COC[C@@H](O)CN2Cc2ccncc2)O1,x,x,x,x,x,n
Cc1ccc(C)c(C(=O)Cn2ncc(Cl)c(Cl)c2=O)c1,n,68,n,n,n,n
CC(C)C(=O)NC(c1ccc([N+](=O)[O-])cc1)c1c(O)ccc2ccccc12 (stereo unspecified),n,n,n,n,n,x
C/C(=N\NC(=O)C(c1ccccc1)c1ccccc1)c1ccc(O)cc1,n,n,n,n,n,n
CCNC(=O)[C@@H]1[C@@H](CO)[C@@H]2Cn3c(ccc(-c4ccc(F)cc4)c3=O)[C@H]1N2C(=O)C1CC1,x,x,x,x,x,n
O=C(NC1CCCCC1)C(c1cccnc1)N(C(=O)CCl)c1ccccc1Cl (stereo unspecified),63,62,n,n,n,n
Cc1ccn2c(Nc3ccccc3)c(-c3ccccn3)nc2c1,59,n,n,n,n,n

# Screening data deposited in PubChem by several laboratories.
